# Measurements taken from ChEMBL document CHEMBL3988442, “University of Dundee, Small-Polar-MMV Screening Library” (2021).
# For part of these data: Entries with a potency or affinity are not part of this list.
# Key:
# [1] = biological target: T1, Methionyl-tRNA synthetase, putative (Leishmania donovani (strain BPK282A1)) (UniProt E9BF75); experiment: Leishmania donovani Methionine tRNA synthetase (LdMetRS):v7. Dose response assay; assay type: functional; set-up: conc 80 nM, time 150 minutes
# T1 sequence (whole entry): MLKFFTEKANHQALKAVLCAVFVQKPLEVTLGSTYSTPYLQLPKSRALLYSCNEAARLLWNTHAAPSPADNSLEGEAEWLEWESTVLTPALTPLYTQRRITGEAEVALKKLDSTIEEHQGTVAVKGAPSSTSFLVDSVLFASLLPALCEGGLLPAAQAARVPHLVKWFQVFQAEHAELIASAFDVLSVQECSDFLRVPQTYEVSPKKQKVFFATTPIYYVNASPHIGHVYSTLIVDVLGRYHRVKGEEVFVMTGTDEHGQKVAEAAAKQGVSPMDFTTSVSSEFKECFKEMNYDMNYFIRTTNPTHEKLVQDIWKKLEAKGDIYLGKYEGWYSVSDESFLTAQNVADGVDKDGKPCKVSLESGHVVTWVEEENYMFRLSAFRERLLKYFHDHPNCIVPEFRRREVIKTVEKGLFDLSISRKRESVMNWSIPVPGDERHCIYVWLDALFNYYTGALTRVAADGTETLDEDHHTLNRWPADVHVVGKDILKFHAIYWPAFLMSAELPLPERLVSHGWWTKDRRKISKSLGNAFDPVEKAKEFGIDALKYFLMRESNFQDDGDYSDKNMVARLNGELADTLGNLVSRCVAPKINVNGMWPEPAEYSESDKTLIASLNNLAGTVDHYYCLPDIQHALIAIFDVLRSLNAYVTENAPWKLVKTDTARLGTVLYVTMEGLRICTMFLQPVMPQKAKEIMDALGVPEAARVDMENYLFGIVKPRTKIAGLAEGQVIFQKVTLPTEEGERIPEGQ
# [2] = biological target: Protein translocase subunit SecA (Escherichia coli (strain K12)) (UniProt P10408); experiment: Assay to Identify E. coli SecA ATPase Inhibitors; assay type: functional; set-up: scale not given: direction of the effect not stated beside the values; details: 30 µM
# Protein translocase subunit SecA (Escherichia coli (strain K12)), sequence (P10408 whole entry): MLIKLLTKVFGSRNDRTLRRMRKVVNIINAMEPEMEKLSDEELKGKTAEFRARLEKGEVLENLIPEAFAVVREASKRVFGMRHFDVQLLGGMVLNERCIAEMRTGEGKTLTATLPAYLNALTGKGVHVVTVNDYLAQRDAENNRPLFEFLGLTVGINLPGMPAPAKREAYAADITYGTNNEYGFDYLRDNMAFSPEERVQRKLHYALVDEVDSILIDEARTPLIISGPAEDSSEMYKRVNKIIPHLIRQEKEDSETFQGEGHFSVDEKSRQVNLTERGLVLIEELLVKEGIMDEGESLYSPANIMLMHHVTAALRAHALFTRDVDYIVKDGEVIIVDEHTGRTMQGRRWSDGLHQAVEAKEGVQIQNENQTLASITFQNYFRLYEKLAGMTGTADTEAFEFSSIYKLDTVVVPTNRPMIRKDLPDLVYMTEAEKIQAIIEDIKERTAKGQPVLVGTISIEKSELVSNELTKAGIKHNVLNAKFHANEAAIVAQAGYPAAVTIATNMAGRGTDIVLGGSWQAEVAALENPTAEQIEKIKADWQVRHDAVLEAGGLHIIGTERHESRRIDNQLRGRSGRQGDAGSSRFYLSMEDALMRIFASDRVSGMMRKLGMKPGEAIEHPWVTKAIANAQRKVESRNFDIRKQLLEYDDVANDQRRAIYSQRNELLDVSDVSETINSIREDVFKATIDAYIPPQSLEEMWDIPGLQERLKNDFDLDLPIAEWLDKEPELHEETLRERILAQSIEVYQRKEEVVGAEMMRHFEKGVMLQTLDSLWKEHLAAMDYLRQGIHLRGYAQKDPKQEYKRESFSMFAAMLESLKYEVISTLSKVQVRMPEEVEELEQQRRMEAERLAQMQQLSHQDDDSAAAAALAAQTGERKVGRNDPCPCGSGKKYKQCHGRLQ
# [3] = biological target: T2, Ubiquitin-activating enzyme e1, putative (Leishmania donovani (strain BPK282A1)) (UniProt E9BSI1); experiment: Leishmania donovani Ubiquitin Activating Enzyme (LdE1); assay type: functional; set-up: scale not given: direction of the effect not stated beside the values; details: 30 µM
# T2 sequence (whole entry): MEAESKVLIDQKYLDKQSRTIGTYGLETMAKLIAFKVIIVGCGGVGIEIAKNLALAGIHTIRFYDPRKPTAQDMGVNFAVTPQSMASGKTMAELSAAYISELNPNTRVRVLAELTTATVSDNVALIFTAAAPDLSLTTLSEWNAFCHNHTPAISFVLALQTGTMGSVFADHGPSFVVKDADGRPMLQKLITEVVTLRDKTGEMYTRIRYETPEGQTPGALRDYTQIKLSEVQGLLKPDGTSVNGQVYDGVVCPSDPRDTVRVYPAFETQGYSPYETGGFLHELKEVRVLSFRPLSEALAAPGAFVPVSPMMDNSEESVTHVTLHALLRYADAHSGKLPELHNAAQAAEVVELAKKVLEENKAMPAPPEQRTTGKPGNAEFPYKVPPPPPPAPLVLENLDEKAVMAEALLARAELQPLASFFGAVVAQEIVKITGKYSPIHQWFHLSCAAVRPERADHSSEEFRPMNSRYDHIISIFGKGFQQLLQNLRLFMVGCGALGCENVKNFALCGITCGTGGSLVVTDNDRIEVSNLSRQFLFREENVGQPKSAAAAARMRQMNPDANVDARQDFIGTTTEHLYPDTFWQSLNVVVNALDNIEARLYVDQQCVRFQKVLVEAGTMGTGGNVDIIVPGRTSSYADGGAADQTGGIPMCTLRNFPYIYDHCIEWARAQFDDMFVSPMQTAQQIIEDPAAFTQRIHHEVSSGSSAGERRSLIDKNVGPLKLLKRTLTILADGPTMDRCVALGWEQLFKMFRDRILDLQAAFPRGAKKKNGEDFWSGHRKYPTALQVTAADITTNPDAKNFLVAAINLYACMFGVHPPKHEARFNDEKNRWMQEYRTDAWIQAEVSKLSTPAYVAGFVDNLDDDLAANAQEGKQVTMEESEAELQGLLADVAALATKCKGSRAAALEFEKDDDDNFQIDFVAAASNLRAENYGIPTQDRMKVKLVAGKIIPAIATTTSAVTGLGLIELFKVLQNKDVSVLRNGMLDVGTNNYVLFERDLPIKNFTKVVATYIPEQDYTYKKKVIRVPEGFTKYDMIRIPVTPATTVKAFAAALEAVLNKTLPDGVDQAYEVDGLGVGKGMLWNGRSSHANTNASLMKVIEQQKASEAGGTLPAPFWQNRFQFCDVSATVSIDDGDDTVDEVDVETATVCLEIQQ
# [4] = biological target: AMP-activated protein kinase, AMPK (Homo sapiens) (UniProt P54646+O43741+P54619+Q9UGJ0+Q9Y478+Q13131+Q9UGI9); experiment: AMP-dependent Kinase enzyme assay. An in vitro enzyme assay that detects ADP turnover that is directly proportional to AMPK activity. This uses naive AMPK that is activated during the assay with MK-8722; assay type: functional; set-up: scale not given: direction of the effect not stated beside the values; details: 30 µM
# [5] = biological target: Sialic acid-binding Ig-like lectin 9 (Homo sapiens) (UniProt Q9Y336); experiment: Hs-Siglec9 ALPHAscreen SOP 20170721; set-up: scale not given: direction of the effect not stated beside the values; details: 10 µM
# Sialic acid-binding Ig-like lectin 9 (Homo sapiens), sequence (Q9Y336 whole entry): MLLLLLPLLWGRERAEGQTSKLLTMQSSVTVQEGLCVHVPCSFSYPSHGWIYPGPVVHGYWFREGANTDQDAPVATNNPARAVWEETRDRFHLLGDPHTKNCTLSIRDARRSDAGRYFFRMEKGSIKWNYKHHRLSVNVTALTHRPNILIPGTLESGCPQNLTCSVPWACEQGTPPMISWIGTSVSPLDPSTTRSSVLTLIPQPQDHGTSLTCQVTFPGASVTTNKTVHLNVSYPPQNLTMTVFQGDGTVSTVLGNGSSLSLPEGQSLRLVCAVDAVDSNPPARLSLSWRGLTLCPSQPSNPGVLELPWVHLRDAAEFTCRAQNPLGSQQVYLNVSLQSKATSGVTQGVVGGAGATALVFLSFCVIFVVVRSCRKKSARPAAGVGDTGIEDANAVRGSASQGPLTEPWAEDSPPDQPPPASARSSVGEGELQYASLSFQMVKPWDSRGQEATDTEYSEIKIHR
# [6] = test system: Trypanosoma cruzi; experiment: Trypanosoma cruzi phosphomannomutase and mannose-1-phosphate guanylyltransferase assay; assay type: functional; set-up: scale not given: direction of the effect not stated beside the values; details: 10 µM
# [7] = biological target: T3, Arginase-2, mitochondrial (Homo sapiens) (UniProt P78540); experiment: in vitro enzyme assay to detect the production of urea directly proportional to the activity of Arginase II; assay type: functional; set-up: scale not given: in the data most compounds retested in dose-response had high values
# T3 sequence (whole entry): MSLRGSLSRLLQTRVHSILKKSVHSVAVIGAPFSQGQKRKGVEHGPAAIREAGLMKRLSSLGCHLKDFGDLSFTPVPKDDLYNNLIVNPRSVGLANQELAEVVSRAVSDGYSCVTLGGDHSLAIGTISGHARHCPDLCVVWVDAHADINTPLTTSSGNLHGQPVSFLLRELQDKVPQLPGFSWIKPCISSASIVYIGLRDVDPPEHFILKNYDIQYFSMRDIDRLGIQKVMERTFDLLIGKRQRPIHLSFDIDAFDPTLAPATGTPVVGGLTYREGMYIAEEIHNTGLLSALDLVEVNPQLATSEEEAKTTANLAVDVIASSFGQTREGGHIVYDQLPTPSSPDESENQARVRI
# [8] = biological target: T4, Proteasome subunit beta (Trypanosoma cruzi) (UniProt O96673); experiment: Trypanosoma cruzi proteasome chymotrypsin-like activity (TcProtChymo) assay.; assay type: functional; set-up: scale not given: in the data most compounds retested in dose-response had high values; details: 9.37 µM
# T4 sequence (whole entry): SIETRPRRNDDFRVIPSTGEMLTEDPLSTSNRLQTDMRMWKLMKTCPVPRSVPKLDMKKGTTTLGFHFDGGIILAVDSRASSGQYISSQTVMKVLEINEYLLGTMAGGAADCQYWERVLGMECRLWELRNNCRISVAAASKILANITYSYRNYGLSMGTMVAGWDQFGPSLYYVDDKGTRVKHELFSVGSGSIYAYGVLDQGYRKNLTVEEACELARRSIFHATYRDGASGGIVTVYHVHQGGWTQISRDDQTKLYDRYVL
# [9] = organism: Homo sapiens; experiment: To identify inhibition of the IFN signalling (Jak-Stat) pathway via expression of an eGFP reporter gene under the control of an IFN-stimulated response element (ISRE) containing MxA promoter.; assay type: functional; set-up: scale not given: direction of the effect not stated beside the values; details: 30 µM
# [10] = biological target: T5, Tyrosyl-tRNA synthetase, putative (Trypanosoma cruzi (strain CL Brener)) (UniProt Q4DSP6); experiment: Trypanosoma cruzi tyrosyl tRNA synthetase (TcYRS) _High Tyrosine SOP; assay type: functional; set-up: scale not given: in the data most compounds retested in dose-response had high values; details: 30 µM
# T5 sequence (whole entry): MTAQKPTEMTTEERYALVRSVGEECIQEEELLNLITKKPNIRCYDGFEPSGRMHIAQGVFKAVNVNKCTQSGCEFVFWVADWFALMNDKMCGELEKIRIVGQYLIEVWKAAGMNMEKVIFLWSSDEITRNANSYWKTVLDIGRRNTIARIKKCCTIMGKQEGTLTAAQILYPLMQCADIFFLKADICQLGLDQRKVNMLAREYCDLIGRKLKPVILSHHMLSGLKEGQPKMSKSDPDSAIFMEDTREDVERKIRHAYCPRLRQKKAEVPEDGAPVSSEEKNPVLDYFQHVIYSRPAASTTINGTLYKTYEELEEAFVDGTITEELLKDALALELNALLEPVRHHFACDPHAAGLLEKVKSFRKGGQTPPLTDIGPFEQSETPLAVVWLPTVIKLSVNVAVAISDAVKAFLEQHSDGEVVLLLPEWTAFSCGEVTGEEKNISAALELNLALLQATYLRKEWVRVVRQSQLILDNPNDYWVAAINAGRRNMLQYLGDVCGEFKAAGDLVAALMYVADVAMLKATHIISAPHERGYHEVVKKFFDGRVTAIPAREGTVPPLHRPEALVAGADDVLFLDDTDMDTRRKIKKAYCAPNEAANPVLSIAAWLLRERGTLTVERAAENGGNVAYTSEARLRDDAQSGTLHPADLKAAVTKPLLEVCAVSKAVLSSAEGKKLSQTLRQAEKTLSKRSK
# [11] = biological target: T5, Tyrosyl-tRNA synthetase, putative (Trypanosoma cruzi (strain CL Brener)); experiment: Trypanosoma cruzi tyrosyl tRNA synthetase (TcYRS) SOP; assay type: functional; set-up: scale not given: direction of the effect not stated beside the values; details: 30 µM
# [12] = biological target: Chromo domain-containing protein 1 (Saccharomyces cerevisiae (strain ATCC 204508 / S288c) (Baker's yeast)) (UniProt P32657); experiment: ScCHD-1 Enzyme Inhibition Assay; assay type: functional; set-up: scale not given: in the data most compounds retested in dose-response had high values; details: 30 µM
# Chromo domain-containing protein 1 (Saccharomyces cerevisiae (strain ATCC 204508 / S288c) (Baker's yeast)), sequence (P32657 whole entry, the tested form may be a part): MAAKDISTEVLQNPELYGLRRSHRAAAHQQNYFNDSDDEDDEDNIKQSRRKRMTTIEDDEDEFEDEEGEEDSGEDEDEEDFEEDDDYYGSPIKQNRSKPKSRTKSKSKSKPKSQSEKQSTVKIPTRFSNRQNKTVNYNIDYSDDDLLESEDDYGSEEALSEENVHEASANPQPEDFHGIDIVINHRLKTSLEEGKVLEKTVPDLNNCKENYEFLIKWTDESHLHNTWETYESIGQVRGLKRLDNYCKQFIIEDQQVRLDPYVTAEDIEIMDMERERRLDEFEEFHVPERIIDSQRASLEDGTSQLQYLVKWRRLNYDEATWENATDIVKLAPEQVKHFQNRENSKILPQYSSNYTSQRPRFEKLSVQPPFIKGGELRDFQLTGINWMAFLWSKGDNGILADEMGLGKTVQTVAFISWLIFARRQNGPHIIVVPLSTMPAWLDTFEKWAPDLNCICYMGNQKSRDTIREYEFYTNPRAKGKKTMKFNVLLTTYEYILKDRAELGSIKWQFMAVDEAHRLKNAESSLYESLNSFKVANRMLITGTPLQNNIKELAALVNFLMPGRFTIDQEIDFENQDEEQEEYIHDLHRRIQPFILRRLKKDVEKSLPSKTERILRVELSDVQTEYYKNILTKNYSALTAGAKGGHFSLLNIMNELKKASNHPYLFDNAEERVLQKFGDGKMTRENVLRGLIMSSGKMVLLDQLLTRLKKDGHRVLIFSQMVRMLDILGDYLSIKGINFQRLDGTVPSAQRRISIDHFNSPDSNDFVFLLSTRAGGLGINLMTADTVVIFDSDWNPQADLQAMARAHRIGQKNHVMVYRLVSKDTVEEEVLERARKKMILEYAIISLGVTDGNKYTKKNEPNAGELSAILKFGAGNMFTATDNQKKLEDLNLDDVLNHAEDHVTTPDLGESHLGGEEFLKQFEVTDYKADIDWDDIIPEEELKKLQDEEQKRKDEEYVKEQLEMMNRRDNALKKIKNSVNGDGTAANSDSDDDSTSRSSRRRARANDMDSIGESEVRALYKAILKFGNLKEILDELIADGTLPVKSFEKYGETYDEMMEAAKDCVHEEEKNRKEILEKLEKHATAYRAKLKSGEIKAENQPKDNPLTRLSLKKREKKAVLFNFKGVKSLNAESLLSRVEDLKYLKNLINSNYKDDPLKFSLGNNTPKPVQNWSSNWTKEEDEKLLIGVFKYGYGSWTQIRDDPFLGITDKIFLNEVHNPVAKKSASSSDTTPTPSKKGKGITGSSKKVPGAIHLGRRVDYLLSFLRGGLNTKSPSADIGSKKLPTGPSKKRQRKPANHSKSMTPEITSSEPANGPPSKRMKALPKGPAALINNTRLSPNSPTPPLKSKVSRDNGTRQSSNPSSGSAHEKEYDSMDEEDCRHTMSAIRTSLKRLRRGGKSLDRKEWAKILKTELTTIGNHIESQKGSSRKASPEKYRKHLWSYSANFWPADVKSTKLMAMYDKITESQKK
smiles,measurement,setting,value
CCN(CC)c1ccc2ccc(C(=O)NC3CC3)cn12,PXC50,[1]; MAX_EFFECT 23.88888889,< 4
same,PXC50,[1]; MAX_EFFECT 27.69953052,< 4
same,PXC50,[1]; MAX_EFFECT 36.60245184,< 4
same,PXC50,[1]; MAX_EFFECT 45.65217391,< 4
same,PXC50,[1]; MAX_EFFECT 46.2585034,< 4
O=C(c1ccc2[nH]ccc2c1)N1CCn2cnc(COCC3CC3)c2C1,PXC50,"[1]; BOTTOM 5.122464756, HILLSLOPE 1.784249951, MAX_EFFECT 79.5379538, TOP 100.0",4.27
same,PXC50,"[1]; BOTTOM 5.453463465, HILLSLOPE 1.390916791, MAX_EFFECT 57.24637681, TOP 100.0",4.07
same,PXC50,[1]; MAX_EFFECT 37.27598566,< 4
same,Percent Effect,[2],1.11%
same,Percent Effect,[3],7.79%
same,Percent Effect,[4],5.2%
same,Percent Effect,[5],-2.14%
same,Percent Effect,[6],-2.66%
same,Percent Effect,[7]; 33.3 µM,13.6%
same,Percent Effect,[8],17.4%
same,Percent Effect,[9],5.61%
same,Percent Effect,[10],26.5%
same,Percent Effect,[11],37.2%
same,Percent Effect,[12],-6.46%
Cc1ccccc1C1(CNc2nnc(C)c(C)c2C#N)CCOCC1,PXC50,[1]; MAX_EFFECT 12.82660333,< 4
same,PXC50,[1]; MAX_EFFECT 19.54225352,< 4
same,Percent Effect,[2],-3.65%
same,Percent Effect,[3],0%
same,Percent Effect,[4],-11.2%
same,Percent Effect,[5],2.86%
same,Percent Effect,[6],-0.193%
same,Percent Effect,[7]; 33.3 µM,-0.952%
same,Percent Effect,[8],9.31%
same,Percent Effect,[9],19.4%
same,Percent Effect,[10],2.65%
same,Percent Effect,[11],0%
same,Percent Effect,[12],-3.83%
c1ccc(C2CCN(c3cncc(-n4cccn4)n3)CC2)cc1,PXC50,[1]; MAX_EFFECT 19.47743468,< 4
same,PXC50,[1]; MAX_EFFECT 35.38732394,< 4
same,Percent Effect,[2],-1.56%
same,Percent Effect,[3],8.11%
same,Percent Effect,[4],3.62%
same,Percent Effect,[5],3.88%
same,Percent Effect,[6],1.17%
same,Percent Effect,[7]; 33.3 µM,5.42%
same,Percent Effect,[8],14.1%
same,Percent Effect,[9],10%
same,Percent Effect,[10],9.9%
same,Percent Effect,[11],18.3%
same,Percent Effect,[12],-4.19%
Cn1cc(CN2C[C@@H]3COC[C@]3(C(=O)NCc3ccccn3)C2)cn1,Percent Effect,[2],-3.43%
same,Percent Effect,[3],5.33%
same,Percent Effect,[4],0.406%
same,Percent Effect,[5],6.2%
same,Percent Effect,[6],0.772%
same,Percent Effect,[7]; 30 µM,-0.54%
same,Percent Effect,[7]; 33.3 µM,-54.3%
same,Percent Effect,[8],4.62%
same,Percent Effect,[9],-8.11%
same,Percent Effect,[10],2.08%
same,Percent Effect,[11],2.5%
same,Percent Effect,[12],-5.35%
